Bioassay records (PubChem)
Pf Dd2 growth: blocks in vitro growth of P. falciparum Dd2. 120,000 tested, 4.3% active. AID 1347417. Potency, µM (highest dose often 28.9 µM), actives largely listed as inhibitors. P. falciparum Dd2 growth, SYBR Green, 72 h; active = well fitted inhibition curve with a large enough effect; note: nearly all actives have a fitted effect of over 65% in size
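Infected erythrocytes (Dd2, 0.3% parasitemia, 2.5% hematocrit final) are added to compound in RPMI-1640/Albumax II medium, grown 72 h at 37C in low oxygen, then lysed with saponin/Triton-X containing SYBR Green and read by fluorescence.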
A number is an active result; n = inactive; [ ] = remark or other dose. Only a selection was taken, and hits are over-represented in it overall.

SMILES	Pf Dd2 growth
COCCNc1ccc2nnc(-c3ccc(OC)cn3)n2n1	n
CC1CN(c2ccccc2C#N)C(=O)CN1C(=O)c1ccc2c(c1)OCCO2 (stereo not drawn)	n
COc1cccc(CNC(=O)[C@@H]2C[C@@H](O)CN2C2CCN(C(=O)c3ccc4ccccc4n3)CC2)c1	n
Cc1ccccc1C(=O)Nc1nnc(S(=O)(=O)N(C)Cc2ccccc2)s1	n
CCn1cc(S(=O)(=O)N2CCC(Cc3nncn3CC)C2)cn1 (stereo not drawn)	n
COC1C(=O)N(c2cccc(F)c2)C12CCN(Cc1ccc(F)cc1F)CC2 (stereo not drawn)	10µM
COCC1CN(Cc2cccnc2)CC12CCNCC2 (stereo not drawn)	n
CC(C)CN(CC1CN(C(=O)NCc2ccccc2)CCO1)C(=O)c1ccc2c(c1)OCO2 (stereo not drawn)	n
NC1(C(=O)N2CCCC(N3CCN(Cc4ccc5c(c4)OCO5)CC3)C2)CC1 (stereo not drawn)	n
COc1ccc(S(=O)(=O)c2cn(C)c3cc(N4CCCCCC4)c(F)cc3c2=O)cc1	8.91µM
COc1ccc(-c2cc(-c3ccc(F)cc3OC)cn3cncc23)cc1	6.3µM
CCNCc1ccc(-c2ccccc2)o1	n
Cn1cc(CN2C[C@@H]3C[C@H](C2)c2ccc(NC(=O)COc4ccccc4)c(=O)n2C3)c2ccccc21	n
O=C(Nc1ccc(Cl)cc1)N1CCC2(C1)C(=O)N(CCc1ccccc1)c1ccccc12 (stereo not drawn)	4.5µM
CCCCC(=O)OC1=C(C(=O)c2ccccc2)N(CCC)S(=O)(=O)c2ccccc21	n
CNC(=O)[C@@H]1C[C@@H](O)CN1C1CCN(C(=O)CC2CCCC2)CC1	n
CC(=O)N1CCCC(C(=O)NCc2nc(Cc3cccs3)no2)C1 (stereo not drawn)	n
CC(C)CCNC(=O)c1cnc2c(c1)N([S+](=O)([O-])c1cccnc1)CCC2	n
O=C1CCN(Cc2ccccc2)CCOCCN1	n
Cn1cnc(S(=O)(=O)NCC2Cn3cccc3CN2Cc2ccccc2)c1 (stereo not drawn)	n
CC(=O)Nc1cccc(OCc2nc3c(n2Cc2ccccc2)C(=O)N(Cc2ccccc2F)CCN3)c1	n
Cc1noc(-c2cccn3c(CNC(=O)c4ccccc4)nnc23)n1	n
CC(=O)NC1CC2(CCN(C(=O)CCCN(C)C)CC2)c2ccccc21 (stereo not drawn)	n
Cc1nc(N2CCCC2)c2c(C(=O)N3CCN(c4ccccc4)CC3)c(C)oc2n1	n
O=C(C1CCCC1)N1CCCC(c2nc(C3CCOCC3)no2)C1 (stereo not drawn)	n
SMILES	Pf Dd2 growth
CCNC(=O)N1CCC(Cc2ncc(C)n2C(C)C)C1 (stereo not drawn)	n
CC(C)NC(=O)N1CCOC2(CCN(C(=O)Cc3ccc(O)cc3)CC2)C1	n
COCCN1C(=O)c2cccn2CC1CNC(=O)c1cccc(C)c1 (stereo not drawn)	n
O=C(Cn1cccc1-c1nc(-c2ccc3c(c2)OCO3)no1)Nc1ccc(Cl)cc1	2µM
Cc1nncn1CCN1CCCC(CCC(=O)N(C)C2CCN(C)CC2)C1 (stereo not drawn)	n
CCOc1ccc(NC(=O)Cn2c(=O)n(CCc3ccccc3)c(=O)c3c4c(sc32)CCCC4)cc1	n
COc1cccc(-c2cccc(COc3cnc4c(ccn4CC(=O)O)c3)c2)c1F	n
COCCCn1c(C)cnc1CC1CCN(C(=O)NC2CCCCC2)CC1	n
CC(C)(C)c1ccc(NC(=O)O[C@@H]2CO[C@H]3[C@@H]2OC[C@@H]3Nc2nccc(C(C)(C)C)n2)cc1	n
Cc1cc(CN2CCC3(C2)C(=O)N(Cc2ccccc2)c2ccccc23)no1 (stereo not drawn)	n
CCOc1cc(C2c3c(oc4ccccc4c3=O)C(=O)N2c2ccccn2)ccc1O (stereo not drawn)	n
c1cncc(Nc2cc3c(cn2)CN(Cc2ccc4[nH]ccc4c2)CCN3)c1	2.8µM
COCCCNS(=O)(=O)c1cc(-c2onc(C)c2C)ccc1OC	n
Cn1cc(CN2CCC(C3CCN(S(C)(=O)=O)CC3)C2)c2ccccc21 (stereo not drawn)	3.5µM
O=C(NC1CCCCC1)[C@@H]1C[C@@H](O)CN1C1CCN(C(=O)c2ccoc2)CC1	n
Cc1cc(C)nc(CNC2CCN(c3nc(C)nc4sccc34)CC2)n1	n
CC(=O)Nc1ccc2c(c1)nc1n2[C@@H](CNC2CCN(C)CC2)COC1	n
CCn1ncc(N2CCC(NC(=O)c3ccc(OC)c(F)c3)CC2)cc1=O	n
CN1CCN(c2ccc3ncc(Nc4ccc5c(c4)OCCO5)n3n2)CC1	7.9µM
Cn1cc(CN2CCCC2c2ccccn2)c(-c2ccc(Oc3ccccc3)cc2)n1 (stereo not drawn)	7.1µM
COC(=O)c1ccccc1NC(=O)Cn1ccn2nc(-c3ccc(F)cc3)c(CO)c2c1=O	n
O=C(NCCc1ccc(Cl)cc1)c1ccc(Nc2nc3ccccc3n3nnnc23)cc1	n
COCCNC(=O)C(=O)NCC(c1cccnc1)N1CCN(c2ccccc2OC)CC1 (stereo not drawn)	n
Cc1ccc(C)c(NC(=O)c2nnn(CC(=O)Nc3cccc(C)c3C)c2N)c1	n
CN(C)C[C@@H]1CN(C)C[C@H]1NS(=O)(=O)c1ccc(Br)cc1	1.78µM
SMILES	Pf Dd2 growth
CC(C)CNC(=O)C1COC2(CCN(C(=O)c3ccc(F)cc3)CC2)N1C(=O)c1ccccc1 (stereo not drawn)	n
COc1ccc2[nH]c3c(c2c1)CCNC31CCN(C(=O)Cc2cccc(F)c2)CC1	7.1µM
CCOc1cc(C(=O)NC2CCN(c3cc(-c4cccs4)[nH]n3)C2)cc(OCC)c1OCC (stereo not drawn)	n
CNCCN1C(=O)CC[C@H]2CN(C(=O)c3cnc4nc(C)[nH]n4c3=O)CC[C@H]21	n
FC1CCN(Cc2cn(Cc3ccccc3)nc2-c2cc3ccccc3o2)CC1	7.94µM
O=C(NCCN1CCCCC1)c1ccc(Cn2c(SCc3ccc(F)cc3)nc3cccnc32)cc1	7.1µM
C#CCNC(=O)CC[C@H]1CNC(=O)[C@@H]2[C@@H](CCN2Cc2ccc(C)cc2)N1C	n
CN1CC2(CCN(Cc3ccccc3)CC2)CC1C(=O)N1CCOCC1 (stereo not drawn)	n
COCCN1C(=O)CS(=O)C12CCN(C(=O)c1ccc3cc[nH]c3c1)CC2 (stereo not drawn)	n
Cc1nnc([C@@H]2CC(F)(F)CN2S(=O)(=O)c2cccc(F)c2)o1	n
CC(C)n1cc2cc(C(=O)NCc3cccnc3)sc2c1	n
Cc1cccc(S(=O)(=O)N(C)CC2CCOCC2)c1	n
O=C(c1ccccc1OCC1CCCN(C2CCCCC2)C1)N1CCOCC1 (stereo not drawn)	n
O=C(NCCCn1nnc2ccccc21)C1NCCc2[nH]cnc21 (stereo not drawn)	n
CC(C)c1ccc(C2NC(=O)c3n[nH]c(-c4cccs4)c32)cc1 (stereo not drawn)	n
Cc1ccc(NC(=O)N2CCC3(CC2)SCC(=O)N3Cc2ccco2)cc1Cl	n
c1ccc(Cc2nnc([C@H]3CCN(C4CCCCC4)C3)o2)cc1	n
COCCCN1C(=O)CC[C@H]2CN(C(=O)c3scnc3C)CC[C@H]21	n
COc1cccc(CNC(=O)Cn2c(=O)c(-c3noc(C)n3)c3n(c2=O)CCCCC3)c1	n
CC1Oc2ccc(NC(=O)Cc3ccc(F)cc3)cc2CN(CC2CC2)C1=O (stereo not drawn)	n
COc1cc(C(=O)N2CCCn3nc(CO)cc3C2)c2ccccc2n1	n
CC(C)(C)OC(=O)N1CCC(c2c(C(=O)NCc3ccc4c(c3)OCO4)cnn2-c2ccc(F)cc2F)CC1	7.9µM
